# Rce1 inhib: yeast Rce1p protease inhibitors, primary screen, biochemical, fluorescence, cell-free homogeneous; CAAX prenyl protease 2 (Saccharomyces cerevisiae (strain ATCC 204508 / S288c)), Q03530; yeast membranes, quenched prenylated peptide cleavage fluorescence; calls only; 0.27% of 290,000 active; AID 2563, 2010;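 active means fall in fluorescence gain of 50% or more versus controls, with final raw signal at or below 3038400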;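 further: plate controls were neutral control wells for no effect and wells lacking membranes for full effect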
# Target sequence (Q03530 whole entry, looked up): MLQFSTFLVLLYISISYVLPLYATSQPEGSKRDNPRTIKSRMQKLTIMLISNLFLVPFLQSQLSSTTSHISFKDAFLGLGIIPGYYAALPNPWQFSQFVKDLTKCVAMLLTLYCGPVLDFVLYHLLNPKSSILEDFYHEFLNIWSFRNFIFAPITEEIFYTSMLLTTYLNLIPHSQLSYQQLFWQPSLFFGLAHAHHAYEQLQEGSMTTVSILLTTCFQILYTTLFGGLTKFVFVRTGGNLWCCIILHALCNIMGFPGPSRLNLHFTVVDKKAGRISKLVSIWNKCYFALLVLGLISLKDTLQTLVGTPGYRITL
# DNA FID counter: compounds displacing fluorescent DNA intercalator, primary screen, artefact control for HCV NS3 helicase inhibitor project, biochemical, FID fluorescence; inhibition, % at 7.9 µM; DNA fluorescent intercalator displacement; 0.17% of 290,000 active; in the data active means inhibition above about 37%;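 further: 0% = vehicle and 100% = reference compound; higher means more ethidium bromide displaced from hairpin DNA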
# Kir21 block: inhibitors of mouse Kir2.1 inward-rectifier potassium channel; HEK293-Kir2.1, FluxOR thallium flux fluorescence; active compounds read low; B-score at 10 µM; Inward rectifier potassium channel 2 (Mus musculus), P35561; 0.85% of 310,000 active;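 active means fluorescence ratio B-score at or below minus 3 SD of library scores, with starting-brightness B-score within 2 SD, cut at about -4.2 in these data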;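 further: channel flux triggered by added potassium and thallium sulfate stimulus; B-score of peak minus minimum fluorescence over baseline after thallium stimulus; more negative B-score means stronger Kir2.1 block with less thallium influx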
# PfM18AAP inh-1: PfM18AAP inhibitors, malaria aminopeptidase, primary screen, biochemical, QFRET, recombinant enzyme. M18 aspartyl aminopeptidase (Plasmodium falciparum 3D7). H-Glu-NHMec fluorogenic cleavage. inhibition, % at 7.35 µM. 1.2% of 290,000 active;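 active means inhibition above the campaign mean inhibition over all tested compounds plus 3 SD, cut at about 28% in these data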;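 further: 0% = plate median of test compound wells and 100% = 2 mM ZnCl2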
# PfM18AAP inh-2: PfM18AAP inhibitors, malaria aminopeptidase, confirmation, biochemical, QFRET, recombinant enzyme, triplicate; shares compounds with PfM18AAP inh-1; inhibition, % at 7.35 µM; AID 2170, 2009; 28% of 2,400 active; H-Glu-NHMec fluorogenic cleavage;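 active means mean inhibition over replicate wells above the hit cutoff set for the earlier primary screen, cut at about 29% in these data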;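 further: 0% = median of test compound wells and 100% = 2 mM ZnCl2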
# CTSL1 confirm: cathepsin L1 inhibitors, retest, confirmation, counter-screen for PFM18AAP inhibitor project, biochemical, QFRET, triplicate. shares compounds with PfM18AAP inh-1. purified cathepsin L1, Z-Leu-Arg-MCA fluorescence. inhibition, % at 5.96 µM. 2,400 tested, under 10 active. AID 2178, 2009;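 active means average inhibition across replicates above the hit cutoff set in the earlier primary screen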;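 further: 0% = median of test compound wells and 100% = Z-Phe-Ala-diazomethylketone 1 µM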
# Target sequence (P07711 whole entry, looked up): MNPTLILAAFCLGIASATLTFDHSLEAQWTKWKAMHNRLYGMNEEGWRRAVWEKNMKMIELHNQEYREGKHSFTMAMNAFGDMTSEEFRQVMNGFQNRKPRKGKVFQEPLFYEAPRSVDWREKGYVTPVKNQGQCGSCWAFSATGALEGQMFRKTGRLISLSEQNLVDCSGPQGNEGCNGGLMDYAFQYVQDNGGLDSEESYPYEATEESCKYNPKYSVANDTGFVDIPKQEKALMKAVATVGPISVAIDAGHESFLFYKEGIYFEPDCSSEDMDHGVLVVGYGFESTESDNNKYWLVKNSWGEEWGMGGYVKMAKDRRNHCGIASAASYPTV
# Numbers without * were called inactive; i = inactive; x = no result given. In the library only some 2.3% were active in any assay of this set; here they are far more common.
SMILES,Rce1 inhib,DNA FID counter,Kir21 block,PfM18AAP inh-1,PfM18AAP inh-2,CTSL1 confirm
Oc1c(Br)cc(/C=N/Nc2nncc3ccccc23)cc1Br,i,-12,2.2,33*,10,4
COCCNC(=O)c1cccc(OC2CCN(Cc3ccc(OC(F)F)cc3)CC2)c1,i,3,0.64,3,x,x
O=C(NCc1ccccn1)c1n[nH]c2ccccc12,i,-7,2.7,37*,-8,-3
CCN(CC)S(=O)(=O)c1cc([N+](=O)[O-])ccc1NNC(=O)Nc1ccccc1OC,i,0,-0.51,56*,13,4
COc1ccc(OC)c(S(=O)(=O)N/N=C\c2cn(CC(N)=O)c3ccccc23)c1,i,-12,0.07,2,x,x
CCn1c(SCc2cccc(C(=O)O)c2)nnc1-c1ccccc1,i,-16,0.02,4,x,x
CCN(Cc1cccc(F)c1)C(=O)c1ccc2ccccc2n1,i,-33,0.04,1,x,x
NNc1nc(-c2ccccc2)c2cc(Br)ccc2n1,i,-19,1.9,35*,-6,5
O=C1OC(/C(=C\Nc2ccccc2)[N+](=O)[O-])c2ccccc21 (configuration not stated),i,1,0.26,47*,-36,-3
NC(=S)NNC(=O)COc1ccccc1O,i,0,0.79,37*,39*,-2
O=C(COn1nnc2ccccc21)N1CCN(Cc2ccccc2)CC1,i,-8,2.2,-1,x,x
CCc1ccc(C(=O)NNc2ccc(S(N)(=O)=O)cc2)cc1,i,-2,0.11,35*,-10,1
NC(=O)c1ccc(/C=N/O)nc1,i,0,-0.43,5,x,x
CCOC(=O)Cc1nnc(NC(=O)c2ncn[nH]2)s1,i,5,0.15,46*,0,-4
Cc1nc(Cc2nnc(SCC(=O)Nc3c(C)cccc3C)o2)cs1,i,x,1.3,x,x,x
COc1ccc(C)cc1N(CC(=O)N1CCc2ccccc2C1)S(C)(=O)=O,i,-22,0.6,-4,x,x
Oc1ccc(-c2nc(-c3ccc(O)c(O)c3)cs2)cc1,i,0,0.55,59*,71*,-13
CC(C)(C)c1ccc(O)c(N)c1,i,-5,0.94,46*,76*,-3
Cc1c(Cl)cccc1NC(=O)Nn1cnnc1,i,-1,0.93,82*,65*,1
COc1cccc2cc(C(=O)c3ccc([N+](=O)[O-])cc3)oc12,i,3,0.01,-13,x,x
CCc1nc(CNC(=O)C2CCC(=O)N(Cc3ccccc3F)C2)no1 (configuration not stated),i,-16,-0.63,6,x,x
CC(=O)Nc1cccc(NC(=O)Nc2cccc(Cl)c2C)c1,i,-2,-0.68,-1,x,x
COc1ccc(-n2nc(C(=O)NCC(=O)N3CCN(c4ccccc4)CC3)c3ccccc3c2=O)cc1OC,i,-49,-0.4,1,x,x
COc1cccc2cc(C(=O)C3=C(O)C(=O)N(CCN4CCOCC4)C3c3cccc(Cl)c3)oc12 (configuration not stated),i,-75,-1.1,14,x,x
Cc1ccc2nc3c(nc2c1C)C(O)=C3O,i,-2,-1,-2,x,x
SMILES,Rce1 inhib,DNA FID counter,Kir21 block,PfM18AAP inh-1,PfM18AAP inh-2,CTSL1 confirm
O=C(NNC(=O)c1ccc[nH]1)Nc1cc(Cl)cc(Cl)c1,i,0,0.85,50*,29*,-3
CCOC(=O)c1c(NC(=O)CSc2nnc(C)s2)sc2c1CCCCC2,i,-9,0.1,-1,x,x
CCOC(=O)C(=NC(C)CC)NNc1cccc(C(F)(F)F)c1 (configuration not stated),i,2,0.05,0,x,x
O=[N+]([O-])c1cc2c(cc1/C=N/NS(=O)(=O)c1ccc(Br)cc1)OCO2,i,-1,0.01,50*,13,-2
Fc1ccccc1Nc1n[nH]c(=S)s1,i,-4,-0.5,18,x,x
CCOC(=O)c1sc(NC(=O)CSc2ncn[nH]2)c(C#N)c1C,i,-5,-0.76,40*,9,-6
CCOc1ccc(C2=CSC3=NCCN23)cc1[N+](=O)[O-],i,-6,0.02,17,x,x
CCCCOP(=O)(c1ccc(N(C)C)cc1)C(O)c1ccc(N(C)C)cc1 (configuration not stated),i,-31,-1.4,34*,-59,5
Cc1ccc(NC(=O)CCC(=O)NNC(=S)Nc2ccc(F)cc2F)cc1C,i,-25,1.6,6,x,x
Cc1cc(SCC(=O)N/N=C/c2ccc(O)c(O)c2)nc2ccccc12,i,-19,-1.6,56*,43*,2
CC(C)(C)c1cc(C(=S)N2CCN(CCO)CC2)cc(C(C)(C)C)c1O,i,-6,0.06,36*,-7,2
CSc1cccc(NC(=O)C2CCN(S(=O)(=O)c3ccc4c(c3)NC(=O)CO4)CC2)c1,i,-16,0.27,5,x,x
CCCCOC(=O)Nc1ccc(S(=O)(=O)Nn2cnnc2)cc1,i,-3,-1.3,50*,50*,0
Cc1csc(CNC(=O)C2CCC(=O)N(CCc3cccc(F)c3)C2)n1 (configuration not stated),i,-12,-0.14,3,x,x
COc1cc(C)c(S(=O)(=O)NOCc2ccc([N+](=O)[O-])cc2)c(C)c1C,i,-9,0.62,3,x,x
COC(=O)/C=c1\sc2ncnn2c1=O,i,3,0.28,38*,-30,-2
CCOc1ccc(N2CC(C(=O)Nc3nnc(CC)s3)CC2=O)cc1 (configuration not stated),i,-36,-0.1,0,x,x
CCOc1ccccc1NC(=O)NC(=O)N(C)S(=O)(=O)c1ccc(C)cc1,i,2,0.6,3,x,x
CCOC(=O)C1CN(S(=O)(=O)c2cc(OC)ccc2OC)C1,i,-2,-0.76,-4,x,x
CCOc1ccc(C(=S)N2CCN(C)CC2)cc1,x,-6,1.2,48*,4,0
OCCN1CCN(C(=S)c2ccc(Cl)cc2)CC1,i,1,1,43*,8,5
COC(=O)c1cc(OC)c(OC)cc1N=CC1=C(O)CC(C)(C)CC1=O,i,-11,0.01,-5,x,x
COc1ccc(N2CCN(C(=O)CSc3nnc(COc4cccc5cccnc45)o3)CC2)cc1,i,-25,0.77,-7,x,x
CC(/C=N/n1c(-c2ccco2)n[nH]c1=S)=C\c1ccco1,i,-16,2,32*,-27,2
Cc1cc(C)n2nc(SCC(=O)Nc3ccccc3)nc2n1,i,-2,0.41,-16,x,x
Oc1ccc(O)c(/C(=N/Nc2ccccc2)c2ccccc2)c1,i,-3,-0.01,45*,-80,-1
Brc1cc2ccccc2[n+](Cc2ccccc2)c1,i,x,-0.3,x,x,x
COc1cc(CNc2ccc(N3CCCCC3)cc2)ccc1OCC(=O)NC(C)(C)C,i,-12,-1.3,43*,-33,-1
COc1cc(/C=N/Nc2ccc(S(N)(=O)=O)cc2[N+](=O)[O-])cc(OC)c1O,i,4,0.01,45*,13,3

# Screens (PubChem)
